# Test results taken from PubChem BioAssay (EPA / NIEHS).
# Records with an inconclusive call do not appear. The source made the active and inactive calls. Rule for the calls, unless noted: active = hit-call score of the fitted dose curve at least 0.9, where 1 is the maximum; inactive = score below 0.9.
# Tests used:
# [1] = tested on: SRY-box transcription factor 2 (SOX2) Protein Expression, Deisenroth Lab, SOX2 (gene 6657); assay: CCTE_Deisenroth_DEVTOX-GLR_Endo_SOX2: CCTE's DevTox GLR-Endo Assay Evaluation of SRY-box transcription factor 2 (SOX2) Protein Expression, Deisenroth Lab (AID 2284412; active = hit-call score of the fitted dose curve at least 0.9, where 1 is the maximum)
# Procedure, shortened: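 Endpoint is percent SOX2-positive cells (SOX2+ count/total cells) minus 0.2% DMSO control, from high-content imaging of fixed, nuclear-stained RUES2-GLR cells. Dosing twice at 24 h intervals over 48 h differentiation, 1 nM–200 uM in 10 points.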
# [2] = tested on: SRY-box transcription factor 17 (SOX17) Protein Expression, Deisenroth Lab, SOX17 (gene 64321); assay: CCTE_Deisenroth_DEVTOX-GLR_Endo_SOX17: CCTE's DevTox GLR-Endo Assay Evaluation of SRY-box transcription factor 17 (SOX17) Protein Expression, Deisenroth Lab (AID 2284413)
# Procedure, shortened: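 Fluorescent microscopy of a SOX17 reporter in RUES2-GLR pluripotent cells scored endoderm differentiation after 48 h and two 24-h-spaced exposures. Values are percent change in SOX17+ population against 0.2% DMSO, n=4 experimental replicates.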
# [3] = tested on: Brachyury (BRA) Protein Expression, TBXT (gene 6862); assay: CCTE_Deisenroth_DEVTOX-GLR_Endo_BRA: CCTE's DevTox GLR-Endo Assay Evaluation of Brachyury (BRA) Protein Expression, Deisenroth Lab (AID 2284417)
# Protocol: CCTE_Deisenroth_DEVTOX-GLR_Endo assay is a cell-based, multiplex-readout assay that uses RUES2-GLR, a human pluripotent cell line, with measurements taken at 48 hours after chemical dosing in a 384-well microplateCCTE_Deisenroth_DEVTOX-GLR_Endo_BRA is 1 of 4 assay components calculated from the CCTE_Deisenroth_DEVTOX-GLR_Endo assay and it measures the percentage of cells in an mesoderm state. Using a type of inducible fluorescent protein reporter, gain-of-signal activity can be used to understand changes in gene expression with fluorescent microscopy. The percentage of BRA+ cells are determined by calculating the number of BRA+ cells divided by the cell count. To generalize the intended target to other relatable targets, this assay component is annotated to the transcription factor intended target family, where the subfamily is T-box protein.Data from the assay component CCTE_Deisenroth_DEVTOX-GLR_Endo_BRA was analyzed as 1 assay endpoint. The endpoint is the percent BRA+ cell population minus the 0.2% DMSO control in the CCTE_Deisenroth_DEVTOX-GLR_Endo assay. Furthermore, this assay endpoint can be referred to as a secondary readout, because this assay has produced multiple assay endpoints where this one serves as a measure of mesoderm differentiation.
# (§1) All assay protocols are aligned to the DevTox GLR-Endo assay workflow. Cells are seeded into 384-well microplates for 24 hours prior to initiating differentiation in defined media for a total duration of 48 hours. A total of two chemical exposures are administered in 24-hour intervals during the 48-hour differentiation period. At the assay termination point, cells are fixed and stained with a fluorescent dye demarcating the nucleus. High-content imaging is used to acquire brightfield and fluorescent channel images across 5 fields per well. Cell identification and mean biomarker fluorescence intensities are calculated with image analysis software to determine the total cell counts for viability assessment and the biomarker expression frequency for each lineage-dependent assay. A typical experimental design tests a 10-point concentration series (1 nM - 200 uM) for 28 compounds in single technical replicate. Assay plate controls include non-differentiated pluripotent cells (baseline control), lineage-specific differentiated cells (differentiation control), and DMSO solvent exposed differentiated cells (solvent control). Experiments typically comprise a minimum of four experimental replicates (n=4).
# [4] = CCTE_Deisenroth_DEVTOX-GLR_Endo_CellCount: Viability Assessment in CCTE's DevTox GLR-Endo Assay, Deisenroth Lab (AID 2284420)
# Protocol: CCTE_Deisenroth_DEVTOX-GLR_Endo assay is a cell-based, multiplex-readout assay that uses RUES2-GLR, a human pluripotent cell line, with measurements taken at 48 hours after chemical dosing in a 384-well microplateCCTE_Deisenroth_DEVTOX-GLR_Endo_CellCount is 1 of 4 assay components calculated from the CCTE_Deisenroth_DEVTOX-GLR_Endo assay and it measures cell count. Using fluorescent nuclear staining, loss-of-signal activity can be used to understand changes in cell viability with fluorescent microscopy. It is designed to make measurements of nuclei counts as a surrogate for cell number, as detected with optical fluorescence microscopy by Perkin Elmer Harmony nuclei detection algorithm. To generalize the intended target to other relatable targets, this assay component is annotated to the cell cycle intended target family, where the subfamily is cytotoxicity.Data from the assay component CCTE_Deisenroth_DEVTOX-GLR_Endo_CellCount was analyzed as 1 assay endpoint. The endpoint the percent change in cell count relative to the 0.2% DMSO control in the CCTE_Deisenroth_DEVTOX-GLR_Endo assay. Furthermore, this assay endpoint can be referred to as a primary readout, because this assay has produced multiple assay endpoints where this one serves as a measure of cytotoxicity.
# as §1
# [5] = tested on: SRY-box transcription factor 17 (SOX17) Protein Expression, Deisenroth Lab, SOX17 (gene 64321); assay: CCTE_Deisenroth_DEVTOX-GLR_Pluri_SOX17: CCTE's DevTox GLR-Pluri Assay Evaluation of SRY-box transcription factor 17 (SOX17) Protein Expression, Deisenroth Lab (AID 2284427; active = hit-call score of the fitted dose curve at least 0.9, where 1 is the maximum)
# Procedure, shortened: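 RUES2-GLR human pluripotent cells were seeded 24 h, then differentiated 48 h in defined media with two chemical exposures 24 h apart (10-point series, 1 nM - 200 uM). Fixed, nuclear-stained cells were imaged; %SOX17+ cells minus 0.2% DMSO control reported.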
# [6] = tested on: SRY-box transcription factor 2 (SOX2) Protein Expression, Deisenroth Lab, SOX2 (gene 6657); assay: CCTE_Deisenroth_DEVTOX-GLR_Pluri_SOX2: CCTE's DevTox GLR-Pluri Assay Evaluation of SRY-box transcription factor 2 (SOX2) Protein Expression, Deisenroth Lab (AID 2284428)
# Procedure, shortened: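 Human pluripotent RUES2-GLR cells were seeded 24 h, then differentiated 48 h in defined media with two chemical doses at 24-h intervals (10-point, 1 nM–200 uM). Nuclear-stained cells were imaged; SOX2+ cells/cell count gave percent change versus 0.2% DMSO control.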
# [7] = tested on: Brachyury (BRA) Protein Expression, Deisenroth Lab, TBXT (gene 6862); assay: CCTE_Deisenroth_DEVTOX-GLR_Pluri_BRA: CCTE's DevTox GLR-Pluri Assay Evaluation of Brachyury (BRA) Protein Expression, Deisenroth Lab (AID 2284429; active = hit-call score of the fitted dose curve at least 0.9, where 1 is the maximum)
# Procedure, shortened: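 Mesoderm readout after 48 h differentiation of human RUES2-GLR cells, dosed twice (24-h intervals) at 1 nM - 200 uM. BRA+ frequency from fluorescence imaging of fixed, nuclear-stained cells, DMSO-corrected.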
# [8] = CCTE_Deisenroth_DEVTOX-GLR_Pluri_CellCount: Viability Assessment in CCTE's DevTox GLR-Pluri Assay Evaluation of Total Cell Counts, Deisenroth Lab (AID 2284430)
# Procedure, shortened: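 Cytotoxicity readout: fluorescent nuclei counts by high-content imaging, expressed as percent change relative to 0.2% DMSO. Human RUES2-GLR pluripotent line differentiated 48 h, dosed twice at 24-h intervals across 1 nM - 200 uM (10 points).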
# [9] = tested on: TTR (gene 7276); assay: CCTE_GLTED_hTTR_0.125uM: CCTE's human Transthyretin (hTTR) Inhibition Assay, with 0.125uM TTR, Great Lakes Toxicology and Ecology Division (GLTED) Lab (AID 2284431);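 note: hits lower the fluorescence signal relative to DMSO baseline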
# Procedure, shortened: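 Cell-free displacement of the fluorescent probe ANSA from human TTR (0.125uM) after 2 h incubation with test chemical. Fluorescence read at 380 nm excitation/475 nm emission; loss of signal fitted relative to DMSO baseline.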
# [10] = CCTE_Deisenroth_H295R-HTRF_384WELL_CTOX: Cytotoxicity Assessment in CCTE's H295R-HTRF Assay, Deisenroth Lab (AID 2284380; active = hit-call score of the fitted dose curve at least 0.9, where 1 is the maximum)
# Procedure, shortened: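 Luminescent ATP viability readout (CellTiter-Glo 2.0), multiplexed on plates used for hormone sampling, after 48 h chemical exposure. Human H295R cells; final concentrations 0.001–100 uM in nine steps, technical triplicates, five experiments; DMSO baseline.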
compound,measurement,setting,value
CC/C(=C(/CC)c1ccc(O)cc1)c1ccc(O)cc1,AC50,[1],2.78 µM (active)
same,AC50,[2],0.65 µM (active)
same,AC50,[3],0.891 µM (active)
same,AC50,[4],1.58 µM (active)
same,AC50,[5],1.83 µM (active)
same,AC50,[6],7.85 µM (active)
same,AC50,[7],1.9 µM (active)
same,AC50,[8],1.45 µM (active)
same,AC50,[9],0.021 µM (active)
Cc1oc2c(NC(=O)c3c(Cl)cccc3Cl)cccc2c1C(C)(C)O,AC50,[9],1.47 µM (active)
CN(C)c1ccc(C(=C2C=CC(=[N+](C)C)C=C2)c2ccc(N(C)C)cc2)cc1,AC50,[9],21.6 µM (active)
CO[C@H]1/C=C/O[C@@]2(C)Oc3c(C)c(O)c4c(O)c(c(/C=N/N5CCN(C)CC5)c(O)c4c3C2=O)NC(=O)/C(C)=C\C=C\[C@H](C)[C@H](O)[C@@H](C)[C@@H](O)[C@@H](C)[C@H](OC(C)=O)[C@@H]1C,AC50,[1],83.6 µM (active)
same,AC50,[2],70.3 µM (active)
same,AC50,[3],88.8 µM (active)
same,AC50,[4],41.5 µM (active)
same,AC50,[5],137 µM (active)
same,outcome,[6],inactive
same,AC50,[7],59.9 µM (active)
same,AC50,[8],19.8 µM (active)
CCCCCCCCOc1ccc(C(=O)c2ccccc2)c(O)c1,AC50,[9],25 µM (active)
CCCOC(=O)c1cc(O)c(O)c(O)c1,AC50,[9],0.26 µM (active)
CC(=O)N1CCN(c2ccc(OC[C@H]3CO[C@](Cn4ccnc4)(c4ccc(Cl)cc4Cl)O3)cc2)CC1,outcome,[10],inactive
CC(C)(c1cc(Br)c(O)c(Br)c1)c1cc(Br)c(O)c(Br)c1,AC50,[9],0.0228 µM (active)
CCCCCc1ccc(N)cc1,AC50,[9],26.3 µM (active)
O=c1c(-c2ccc(O)cc2)coc2cc(O)cc(O)c12,outcome,[10],inactive
Clc1ccccc1C(c1ccccc1)(c1ccccc1)n1ccnc1,outcome,[10],inactive
CCCCCCCCOC(=O)c1cc(O)c(O)c(O)c1,AC50,[9],0.512 µM (active)
CCCCCCCCCC(=O)O,AC50,[9],7.04 µM (active)
O=C(O)Cc1cc(I)c(Oc2ccc(O)c(I)c2)c(I)c1,AC50,[9],0.0224 µM (active)
CCCCOC(=O)c1ccc(O)cc1,outcome,[10],inactive
same,AC50,[1],152 µM (active)
same,AC50,[2],56.3 µM (active)
same,AC50,[3],66.5 µM (active)
same,AC50,[4],37.9 µM (active)
same,AC50,[5],51.6 µM (active)
same,AC50,[6],21.6 µM (active)
same,AC50,[7],89.2 µM (active)
same,AC50,[8],19.8 µM (active)
same,AC50,[9],2.26 µM (active)
OCCO,outcome,[2],inactive
same,outcome,[3],inactive
same,outcome,[4],inactive
same,outcome,[6],inactive
same,outcome,[7],inactive
same,outcome,[8],inactive
COCC(C)OCC(C)OCC(C)O (stereo unspecified),outcome,[9],inactive
